{
  "source": "PubChem BioAssay (EPA / NIEHS)",
  "note": "Inconclusive results are not listed. Active and inactive are the calls of the source. The calls were made as follows: active = hit-call score of the fitted dose curve at least 0.9, where 1 is the maximum; inconclusive = response in the unintended direction; inactive = score below 0.9.",
  "data": [
    {"test_system": "not listed separately", "experiment": "TOX21_p53_BLA_p3_viability: Viability Assessment in the Tox21 HCT-116 p53 Agonism Beta-lactamase Assay, Phase 3 (AID 2283593);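 also: cells exposed to compound for 16 h before reading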", "procedure,_shortened": "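HCT-116 cells (4000/well) rested 5 h at 37C, then got DMSO compounds by pin tool (217-fold dilution) for 16 h at 37C, 5% CO2. After the bla read, CellTiter-Glo was added and luminescence read at 30 min, room temperature.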", "values": [
      {"compound": "CCCCCC[N+](=O)[O-]", "outcome": "inactive"},
      {"compound": "Clc1ccc(C(Cl)(Cl)Cl)c(Cl)c1", "outcome": "inactive"},
      {"compound": "C=CCN1CC[C@]23CCCC[C@H]2[C@H]1Cc1ccc(O)cc13", "outcome": "inactive"},
      {"compound": "CC1CC(CC2CCC(N)C(C)C2)CCC1N", "note": "(stereo not given)", "outcome": "inactive"},
      {"compound": "NC(=S)C(N)=S", "outcome": "inactive"},
      {"compound": "CCCC1CCCCN1", "note": "(stereo not given)", "outcome": "inactive"},
      {"compound": "[Cl-].[Cl-].[Sn+2]", "outcome": "inactive"},
      {"compound": "C1CCC2CCCCC2C1", "note": "(stereo not given)", "outcome": "inactive"},
      {"compound": "CC(C)=CCN1CC[C@]2(C)c3cc(O)ccc3C[C@H]1[C@H]2C", "outcome": "inactive"},
      {"compound": "CCC(=O)O[C@@](Cc1ccccc1)(c1ccccc1)[C@@H](C)CN(C)C", "outcome": "inactive"},
      {"compound": "CC(=O)CC(c1ccc(Cl)cc1)c1c(O)c2ccccc2oc1=O", "note": "(stereo not given)", "outcome": "inactive"},
      {"compound": "Cc1nnc2n1-c1sc(CCC(=O)N3CCOCC3)cc1C(c1ccccc1Cl)=NC2", "outcome": "inactive"},
      {"compound": "O=C([O-])c1ccccn1.O=C([O-])c1ccccn1.O=C([O-])c1ccccn1.[Cr+3]", "outcome": "inactive"},
      {"compound": "Nc1ccccc1-c1ccccc1", "outcome": "inactive"},
      {"compound": "CCCCCCC(=O)O[C@H]1CC[C@H]2[C@@H]3CC[C@H]4CC(=O)C=C(C)[C@]4(C)[C@H]3CC[C@]12C", "AC50": "37 µM (active)"},
      {"compound": "Cc1ccc(Cl)c(O)c1", "outcome": "inactive"},
      {"compound": "COc1ccc(OC)c([C@@H](O)[C@H](C)N)c1", "outcome": "inactive"},
      {"compound": "CC(C)(C)C(=O)C(Cl)Cl", "outcome": "inactive"},
      {"compound": "CCC1COC(Cn2cncn2)(c2ccc(Cl)cc2Cl)O1", "note": "(stereo not given)", "outcome": "inactive"},
      {"compound": "CC(C)CCC(=O)O[C@H]1CC[C@H]2[C@@H]3CCC4=CC(=O)CC[C@]4(C)[C@H]3CC[C@]12C", "outcome": "inactive"},
      {"compound": "O=C1C(=O)c2cccc3cccc1c23", "outcome": "inactive"},
      {"compound": "CN(C)c1ccc(N=Nc2ccccc2)cc1", "outcome": "inactive"},
      {"compound": "C=C1CC[C@@]2(O)[C@H]3Cc4ccc(O)c5c4[C@@]2(CCN3CC2CC2)[C@H]1O5", "outcome": "inactive"},
      {"compound": "O=[N+]([O-])c1cccc2cccnc12", "outcome": "inactive"},
      {"compound": "NC(=S)c1c(Cl)cccc1Cl", "outcome": "inactive"},
      {"compound": "CC(C)(C#N)C(C)(C)C#N", "outcome": "inactive"},
      {"compound": "CC(N)Cc1ccc(O)cc1", "note": "(stereo not given)", "outcome": "inactive"},
      {"compound": "CC[N+]1(C)CCCC(OC(=O)C(O)(c2ccccc2)c2ccccc2)C1", "note": "(stereo not given)", "outcome": "inactive"},
      {"compound": "C[C@]12CC[C@H]3[C@@H](CCC4=CC(=O)CC[C@@H]43)[C@@H]1CC[C@@H]2OC(=O)CCc1ccccc1", "outcome": "inactive"},
      {"compound": "C=CCBr", "outcome": "inactive"},
      {"compound": "CCCC[N+]1(C)[C@@H]2CC(OC(=O)[C@H](CO)c3ccccc3)C[C@H]1[C@@H]1O[C@@H]12", "note": "(stereo not given in full)", "outcome": "inactive"},
      {"compound": "O=C1CC(=O)NC(=O)N1", "outcome": "inactive"},
      {"compound": "c1cc2c(c(NC3=NCCN3)c1)CCCC2", "outcome": "inactive"},
      {"compound": "BrCC(Br)(Br)Br", "outcome": "inactive"},
      {"compound": "CCCCC1C(=O)NC(=O)N(C2CCCCC2)C1=O", "note": "(stereo not given)", "outcome": "inactive"},
      {"compound": "[O]=[Cr](=[O])([OH])[O][Cr](=[O])(=[O])[OH]", "AC50": "11.4 µM (active) [middle of 4 runs]"},
      {"compound": "[Cl-].[Cl-].[Cl-].[Fe+3]", "outcome": "inactive"},
      {"compound": "CCOC(=O)C(Cl)C(C)=O", "note": "(stereo not given)", "outcome": "inactive"},
      {"compound": "CC(=O)O[C@H]1CC[C@H]2[C@@H]3CCC4=CC(=O)CCC4=C3C=C[C@]12C", "outcome": "inactive"},
      {"compound": "C=C1C[C@@H]2[C@H](CC[C@]3(C)C(=O)CC[C@@H]23)[C@@]2(C)C=CC(=O)C=C12", "outcome": "inactive"}
    ]},
    {"target": "Cellular tumor antigen p53 (Homo sapiens) (UniProt P04637)", "sequence (P04637 whole entry, looked up)": "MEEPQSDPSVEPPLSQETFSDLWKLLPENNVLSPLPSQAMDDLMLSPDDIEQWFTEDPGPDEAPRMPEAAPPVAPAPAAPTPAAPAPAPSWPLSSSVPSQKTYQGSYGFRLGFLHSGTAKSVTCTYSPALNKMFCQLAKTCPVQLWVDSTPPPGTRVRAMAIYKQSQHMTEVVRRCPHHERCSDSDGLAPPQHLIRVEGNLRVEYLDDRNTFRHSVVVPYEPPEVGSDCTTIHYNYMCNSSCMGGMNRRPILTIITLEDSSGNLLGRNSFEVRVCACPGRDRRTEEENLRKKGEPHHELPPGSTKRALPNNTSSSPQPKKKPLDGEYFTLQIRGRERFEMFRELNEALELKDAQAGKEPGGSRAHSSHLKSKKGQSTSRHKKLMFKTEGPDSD", "experiment": "TOX21_p53_BLA_p3_ratio: Tox21 HCT-116 p53 Agonism Beta-lactamase Assay, Ratio, Phase 3 (AID 2283596)", "procedure,_shortened": "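Cells were seeded at 4000/well, rested 5 h at 37C, then dosed with DMSO compound solutions (217-fold dilution) for 16 h. CCF4-AM substrate was loaded for 2 h at room temperature, and the 460/530 nm emission ratio was fitted for gain of signal versus DMSO.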", "values": [
      {"compound": "Clc1ccc(C(Cl)(Cl)Cl)c(Cl)c1", "outcome": "inactive"},
      {"compound": "C=CCN1CC[C@]23CCCC[C@H]2[C@H]1Cc1ccc(O)cc13", "outcome": "inactive"},
      {"compound": "NC(=S)C(N)=S", "outcome": "inactive"},
      {"compound": "CCCC1CCCCN1", "note": "(stereo not given)", "outcome": "inactive"},
      {"compound": "C1CCC2CCCCC2C1", "note": "(stereo not given)", "outcome": "inactive"},
      {"compound": "CCC(=O)O[C@@](Cc1ccccc1)(c1ccccc1)[C@@H](C)CN(C)C", "outcome": "inactive"},
      {"compound": "Cc1nnc2n1-c1sc(CCC(=O)N3CCOCC3)cc1C(c1ccccc1Cl)=NC2", "outcome": "inactive"},
      {"compound": "O=C([O-])c1ccccn1.O=C([O-])c1ccccn1.O=C([O-])c1ccccn1.[Cr+3]", "outcome": "inactive"},
      {"compound": "Nc1ccccc1-c1ccccc1", "outcome": "inactive"},
      {"compound": "CCCCCCC(=O)O[C@H]1CC[C@H]2[C@@H]3CC[C@H]4CC(=O)C=C(C)[C@]4(C)[C@H]3CC[C@]12C", "outcome": "inactive"},
      {"compound": "Cc1ccc(Cl)c(O)c1", "outcome": "inactive"},
      {"compound": "COc1ccc(OC)c([C@@H](O)[C@H](C)N)c1", "outcome": "inactive"},
      {"compound": "CC(C)(C)C(=O)C(Cl)Cl", "outcome": "inactive"},
      {"compound": "CCC1COC(Cn2cncn2)(c2ccc(Cl)cc2Cl)O1", "note": "(stereo not given)", "outcome": "inactive"},
      {"compound": "CC(C)CCC(=O)O[C@H]1CC[C@H]2[C@@H]3CCC4=CC(=O)CC[C@]4(C)[C@H]3CC[C@]12C", "outcome": "inactive"},
      {"compound": "CN(C)c1ccc(N=Nc2ccccc2)cc1", "outcome": "inactive"},
      {"compound": "C=C1CC[C@@]2(O)[C@H]3Cc4ccc(O)c5c4[C@@]2(CCN3CC2CC2)[C@H]1O5", "outcome": "inactive"},
      {"compound": "O=[N+]([O-])c1cccc2cccnc12", "outcome": "inactive"},
      {"compound": "NC(=S)c1c(Cl)cccc1Cl", "outcome": "inactive"},
      {"compound": "CC(C)(C#N)C(C)(C)C#N", "outcome": "inactive"},
      {"compound": "CC(N)Cc1ccc(O)cc1", "note": "(stereo not given)", "outcome": "inactive"},
      {"compound": "CC[N+]1(C)CCCC(OC(=O)C(O)(c2ccccc2)c2ccccc2)C1", "note": "(stereo not given)", "outcome": "inactive"},
      {"compound": "C[C@]12CC[C@H]3[C@@H](CCC4=CC(=O)CC[C@@H]43)[C@@H]1CC[C@@H]2OC(=O)CCc1ccccc1", "outcome": "inactive"},
      {"compound": "C=CCBr", "outcome": "inactive"},
      {"compound": "CCCC[N+]1(C)[C@@H]2CC(OC(=O)[C@H](CO)c3ccccc3)C[C@H]1[C@@H]1O[C@@H]12", "note": "(stereo not given in full)", "outcome": "inactive"},
      {"compound": "c1cc2c(c(NC3=NCCN3)c1)CCCC2", "outcome": "inactive"},
      {"compound": "BrCC(Br)(Br)Br", "AC50": "13.1 µM (active)"},
      {"compound": "CCOC(=O)C(Cl)C(C)=O", "note": "(stereo not given)", "outcome": "inactive"},
      {"compound": "CC(=O)O[C@H]1CC[C@H]2[C@@H]3CCC4=CC(=O)CCC4=C3C=C[C@]12C", "outcome": "inactive"},
      {"compound": "C=C1C[C@@H]2[C@H](CC[C@]3(C)C(=O)CC[C@@H]23)[C@@]2(C)C=CC(=O)C=C12", "outcome": "inactive"}
    ]}
  ]
}
